# Experimental data: paper PMC8384837, “Expanding the binding specificity for RNA recognition by a PUF domain”
# Columns and labels:
# Assay in all cases: yeast three-hybrid, YBZ-1, SC-Leu-His + 0.5 mM 3-AT, 4 days
# Conditions in all cases: tags: N-Gal4 AD-HA kept; label: inside an RPR1-promoter hybrid RNA with tandem MS2 sites; ssRNA
# [1] = biological target: PUM1 PUF domain R8-KRA (Homo sapiens, UniProt Q14671 828-1176, N1122K;Y1123R;Q1126A)
# Procedure, shortened: (§1)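 The interaction score is the log change in how often each variant appears, from input to selection. Frequencies came from PCR-amplified, Illumina-sequenced repeat regions of Pumilio-1 PUF domain libraries grown in strain YBZ-1 (LexA–MS2 coat fusion, HIS3 reporter) alongside matching RNA elements. Input plates were SC-Leu and selection plates were SC-Leu-His + 0.5 mM 3-AT, each for four days, and the log2 calculation used a pseudocount of 1 where a variant was absent.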
# [2] = biological target: PUM1 PUF domain R8-FHK (Homo sapiens, UniProt Q14671 828-1176, N1122F;Y1123H;Q1126K)
# Procedure, shortened: as §1
# [3] = biological target: PUM1 PUF domain R5-QRW (Homo sapiens, UniProt Q14671 828-1176, C1007Q;Q1011W)
# Procedure, shortened: as §1
# [4] = biological target: PUM1 PUF domain R3-TWG (Homo sapiens, UniProt Q14671 828-1176, C935T;R936W;Q939G)
# Procedure, shortened: as §1
# [5] = biological target: PUM1 PUF domain R5-HRP (Homo sapiens, UniProt Q14671 828-1176, C1007H;Q1011P)
# Procedure, shortened: as §1
# [6] = biological target: T1, PUM1 PUF domain R6-LYC (Homo sapiens, UniProt Q14671 828-1176, N1043L;Q1047C)
# T1 sequence: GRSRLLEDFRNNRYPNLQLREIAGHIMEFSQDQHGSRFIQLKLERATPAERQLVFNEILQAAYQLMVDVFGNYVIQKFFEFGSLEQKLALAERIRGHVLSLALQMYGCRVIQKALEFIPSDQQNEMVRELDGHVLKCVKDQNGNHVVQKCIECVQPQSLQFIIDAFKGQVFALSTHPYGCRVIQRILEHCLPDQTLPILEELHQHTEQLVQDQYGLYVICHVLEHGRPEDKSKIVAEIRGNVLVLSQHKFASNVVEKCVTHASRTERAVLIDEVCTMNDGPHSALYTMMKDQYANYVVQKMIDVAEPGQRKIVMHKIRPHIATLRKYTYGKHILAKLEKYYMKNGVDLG
# Procedure, shortened: as §1
# [7] = biological target: PUM1 PUF domain R7-EFG (Homo sapiens, UniProt Q14671 828-1176, S1079E;N1080F;E1083G)
# Procedure, shortened: as §1
# [8] = biological target: PUM1 PUF domain R1-KSS (Homo sapiens, UniProt Q14671 828-1176, S863K;R864S;Q867S)
# Procedure, shortened: as §1
# [9] = biological target: PUM1 PUF domain R3-GVE (Homo sapiens, UniProt Q14671 828-1176, C935G;R936V;Q939E)
# Procedure, shortened: as §1
# [10] = biological target: PUM1 PUF domain R3-GFF (Homo sapiens, UniProt Q14671 828-1176, C935G;R936F;Q939F)
# Procedure, shortened: as §1
sequence,measurement,setting,value
GGCUAGAACUAGUGGAUCCCCCGGCGCCCGGCGGCUCGAGCCCGGGUAAGCGUAAAUAGUCUGCAUGCCGCCGGGCGCCAUGCCUGCAGGUCGACUCUAGAAAACAUG,binding signal,[1],2.55 log2 enrichment (interaction score)
same,binding signal,[2],3.34 log2 enrichment (interaction score)
GGCUAGAACUAGUGGAUCCCCCGGCGCCCGGCGGCUCGAGCCCGGGUAAGUGUGAAUAGUCUGCAUGCCGCCGGGCGCCAUGCCUGCAGGUCGACUCUAGAAAACAUG,binding signal,[3],4.36 log2 enrichment (interaction score)
GGCUAGAACUAGUGGAUCCCCCGGCGCCCGGCGGCUCGAGCCCGGGUAAGUGUAAUUAGUCUGCAUGCCGCCGGGCGCCAUGCCUGCAGGUCGACUCUAGAAAACAUG,binding signal,[4],0.73 log2 enrichment (interaction score)
GGCUAGAACUAGUGGAUCCCCCGGCGCCCGGCGGCUCGAGCCCGGGUAAGUGUUAAUAGUCUGCAUGCCGCCGGGCGCCAUGCCUGCAGGUCGACUCUAGAAAACAUG,binding signal,[5],3.28 log2 enrichment (interaction score)
GGCUAGAACUAGUGGAUCCCCCGGCGCCCGGCGGCUCGAGCCCGGGUAAGUGAAAAUAGUCUGCAUGCCGCCGGGCGCCAUGCCUGCAGGUCGACUCUAGAAAACAUG,binding signal,[6],3.19 log2 enrichment (interaction score)
GGCUAGAACUAGUGGAUCCCCCGGCGCCCGGCGGCUCGAGCCCGGGUAAGUCUAAAUAGUCUGCAUGCCGCCGGGCGCCAUGCCUGCAGGUCGACUCUAGAAAACAUG,binding signal,[7],3.46 log2 enrichment (interaction score)
GGCUAGAACUAGUGGAUCCCCCGGCGCCCGGCGGCUCGAGCCCGGGUAAGUGUAAAUCGUCUGCAUGCCGCCGGGCGCCAUGCCUGCAGGUCGACUCUAGAAAACAUG,binding signal,[8],4.09 log2 enrichment (interaction score)
GGCUAGAACUAGUGGAUCCCCCGGCGCCCGGCGGCUCGAGCCCGGGUAAGUGUAAGUAGUCUGCAUGCCGCCGGGCGCCAUGCCUGCAGGUCGACUCUAGAAAACAUG,binding signal,[9],3.97 log2 enrichment (interaction score)
same,binding signal,[4],4.61 log2 enrichment (interaction score)
GGCUAGAACUAGUGGAUCCCCCGGCGCCCGGCGGCUCGAGCCCGGGUAAGUGUCAAUAGUCUGCAUGCCGCCGGGCGCCAUGCCUGCAGGUCGACUCUAGAAAACAUG,binding signal,[3],0.43 log2 enrichment (interaction score)
same,binding signal,[5],1.78 log2 enrichment (interaction score)
GGCUAGAACUAGUGGAUCCCCCGGCGCCCGGCGGCUCGAGCCCGGGUAAGUGUAAAUAGUCUGCAUGCCGCCGGGCGCCAUGCCUGCAGGUCGACUCUAGAAAACAUG,binding signal,[1],1.2 log2 enrichment (interaction score)
same,binding signal,[10],5.53 log2 enrichment (interaction score)
same,binding signal,[6],3.91 log2 enrichment (interaction score)
